Experimental findings from PubChem BioAssay (EPA / NIEHS) are described below.

The nature of assay [1]: ATG_CRE_CIS: Attagene CIS-FACTORIAL HepG2 Assay for human cAMP Responsive Element (CRE) binding protein 3 (AID 2282926). As to conditions: HepG2 CRE cis-reporter, Attagene multiplexed mRNA; actives raise or lower the signal. A digest of the protocol: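 Liver-derived HepG2, transfected with a CRE-containing reporter panel, exposed 24 h; transcript levels sized and quantified by capillary electrophoresis of labelled amplicons; signal changes either way referenced to vehicle.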

In assay [2] the target is CCAAT/enhancer-binding protein beta (Homo sapiens) (UniProt P17676). The assay can be described thus: ATG_C_EBP_CIS: Attagene CIS-FACTORIAL HepG2 Assay for human CCAAT/Enhancer Binding Protein (C/EBP) beta (AID 2282927). The conditions noted are these: HepG2 Attagene cis-factorial transcription factor reporter; actives raise or lower the signal. A digest of the protocol: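 Changes in reporter mRNA, rather than exogenous chimeric receptor activity, reflect native C/EBP signalling in transfected HepG2 cells dosed for 24 h; transcripts are detected by RT-PCR and capillary electrophoresis.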

Assay [3] can be described thus: ATG_CMV_CIS: Attagene CIS-FACTORIAL HepG2 Assay for human CMV (Internal Marker) (AID 2282928).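 Note: endpoint acts as a background internal control marker rather than a target.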 As to conditions: HepG2 CMV promoter reporter, transcription factor profiling; actives raise or lower the signal. A digest of the protocol: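 24 h chemical treatment, HepG2 with transient multi-reporter transfection; RNA → oligo(dT) RT → PCR → 6-FAM extension → HpaI digest → CE fluorescence. Bidirectional fit, DMSO negative control.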

Assay [4] in a line: ATG_DR4_LXR_CIS: Attagene CIS-FACTORIAL HepG2 Assay for human Liver X Receptor (LXR), DR4 submotif (AID 2282929). The conditions noted are these: HepG2 Attagene DR4 cis-reporter, mRNA transcription; actives raise or lower the signal. A digest of the protocol: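 Fluorescence intensity of labelled reporter cDNA fragments, separated by capillary electrophoresis, gives the signal. HepG2 cells bearing cis-regulated reporter constructs were treated 24 h; activity fitted bidirectionally relative to DMSO negative control.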

Assay [5] concerns the target Aryl hydrocarbon receptor (Homo sapiens) (UniProt P35869). The assay can be described thus: ATG_Ahr_CIS: Attagene CIS-FACTORIAL HepG2 Assay for human Aryl Hydrocarbon Receptor (Ahr) (AID 2282930). As to conditions: HepG2 AhR cis-factorial reporter transcription; actives raise or lower the signal. The procedure, abridged:
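HepG2, transient MRTU (cis) transfection, 24 h exposure. RNA → cDNA → PCR → 6-FAM primer extension → HpaI 2 h 37 C → CE. Fit: bidirectional, DMSO baseline.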

Assay [6] in a line: ATG_AP_1_CIS: Attagene CIS-FACTORIAL HepG2 Assay for human Activator Protein 1 (AP-1) (AID 2282931). The conditions noted are these: HepG2 Attagene cis-factorial AP-1 reporter mRNA; actives raise or lower the signal. A digest of the protocol: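 Multiplexed HepG2 reporter assay, 24 h dosing. mRNA induction detected by RT-PCR plus capillary electrophoresis. Activity fitted in both directions against DMSO.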

A short description of assay [7]: ATG_BRE_CIS: Attagene CIS-FACTORIAL HepG2 Assay for human Bone Morphogenetic Protein (BMP) Response Element (BRE) (AID 2282933). The conditions noted are these: HepG2 BMP response element reporter, Attagene transcription factor profiling; actives raise or lower the signal. A digest of the protocol:
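Gain- or loss-of-signal was derived by bidirectional fitting against DMSO controls. The signal came from reporter mRNA, measured by RT-PCR and capillary electrophoresis, in HepG2 cells transiently carrying multiple reporter units and dosed for 24 h.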

Assay [8] deals with Retinoic acid receptor alpha (Homo sapiens) (UniProt P10276). The experiment in a line: ATG_DR5_RAR_CIS: Attagene CIS-FACTORIAL HepG2 Assay for human Retinoic Acid Receptor Alpha (RARE), DR5 submotif (AID 2282934). As to conditions: HepG2 Attagene cis-factorial RARE DR5 reporter, mRNA; actives raise or lower the signal. A digest of the protocol:
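HepG2, transient cis-reporter transfection, 24 h exposure. mRNA readout: RT-PCR, FAM label, HpaI cut, capillary electrophoresis. DMSO baseline, gain/loss fitting.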

Assay [9] deals with Transcription factor E2F1 (Homo sapiens) (UniProt Q01094). The assay can be described thus: ATG_E2F_CIS: Attagene CIS-FACTORIAL HepG2 Assay for human E2F Transcription Factor 1 (AID 2282935). As to conditions: HepG2 Attagene cis-reporter, E2F reporter RNA transcripts; actives raise or lower the signal. The procedure, abridged:
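Fluorescent RT-PCR products, digested with HpaI for 2 h at 37 C, are separated by capillary electrophoresis. Source RNA comes from transfected HepG2 cultures treated for 24 h.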

A short description of assay [10]: ATG_M_61_CIS: Attagene CIS-FACTORIAL HepG2 Assay for M61 Transcription Factor (Internal Marker) (AID 2282937). The conditions noted are these: HepG2 Attagene CIS-FACTORIAL M61 internal marker reporter; actives raise or lower the signal. The procedure, abridged: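 Endogenous transcription factor activity in HepG2 is read through transiently transfected cis-element reporter units. After 24 h dosing, RNA undergoes reverse transcription, PCR and primer extension with 6-FAM before capillary electrophoresis; DMSO-referenced bidirectional fit.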

Assay [11] is described as follows: ATG_EGR_CIS: Attagene CIS-FACTORIAL HepG2 Assay for human Early Growth Response 1 (EGR1) (AID 2282938). The conditions noted are these: HepG2 Attagene CIS-FACTORIAL EGR reporter mRNA; actives raise or lower the signal. The procedure, abridged: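 Activity is taken as induction or loss of reporter mRNA versus DMSO, fitted bidirectionally. Transcripts from cis-regulated reporter units in transiently transfected HepG2 were measured after 24 h by RT-PCR with capillary electrophoresis.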

Assay [12] in a line: ATG_M_19_CIS: Attagene CIS-FACTORIAL HepG2 Assay for M19 Transcription Factor (Internal Marker) (AID 2282939). The conditions noted are these: HepG2 Attagene CIS-FACTORIAL M19 internal marker reporter; actives raise or lower the signal. A digest of the protocol:
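Following a 24 h exposure, RNA from transfected HepG2 cells was reverse-transcribed, PCR-amplified with reporter-specific primers, end-labelled with 6-FAM and HpaI-digested before capillary separation. Values represent gain or loss versus DMSO.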

Assay [13] is described as follows: ATG_Ets_CIS: Attagene CIS-FACTORIAL HepG2 Assay for human Erythroblast Transformation Specific (ETS) (AID 2282941). The conditions noted are these: HepG2 ETS cis-reporter transcription, actives raise or lower the signal. A digest of the protocol:
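Cis-regulated reporter mRNA induction in HepG2 (transient transfection), 24 h exposure, RT-PCR plus capillary electrophoresis detection; DMSO serves as negative control and baseline.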

Assay [14] deals with Hepatocyte nuclear factor 3-beta (Homo sapiens) (UniProt Q9Y261). The experiment in a line: ATG_FoxA2_CIS: Attagene CIS-FACTORIAL HepG2 Assay for human Forkhead box A2 (FOXA2) (AID 2282942). The conditions noted are these: HepG2 cis-reporter transcription factor activity, 24 h; actives raise or lower the signal. A digest of the protocol:
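Reporter transcript induction is measured by fluorescence after capillary electrophoresis of RT-PCR products from HepG2 cells exposed 24 h. Cis-regulated reporter units report endogenous factor activity; curves fitted both directions against DMSO.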

Assay [15] can be described thus: ATG_FoxO_CIS: Attagene CIS-FACTORIAL HepG2 Assay for human Forkhead box O (FoxO) (AID 2282943). The conditions noted are these: HepG2 Attagene cis-reporter, FoxO element, mRNA; actives raise or lower the signal. The procedure, abridged: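 Human hepatoma HepG2 cells carry transiently introduced reporter transcription units controlled by cis promoter elements. Chemical treatment lasted 24 h, and mRNA signal was compared with DMSO.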

Assay [16] in a line: ATG_GATA_CIS: Attagene CIS-FACTORIAL HepG2 Assay for human GATA Binding Protein (AID 2282944). As to conditions: HepG2 GATA cis-element reporter, Attagene multiplex mRNA; actives raise or lower the signal. A digest of the protocol: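 DMSO serves as negative control and baseline for bidirectional fitting of reporter mRNA changes. HepG2 cells bearing transiently transfected cis-promoter reporters were exposed 24 h; transcripts detected via RT-PCR and capillary electrophoresis.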

Assay [17] in a line: ATG_GLI_CIS: Attagene CIS-FACTORIAL HepG2 Assay for human Zinc Finger Protein GLI1 (AID 2282945). The conditions noted are these: HepG2, Attagene cis-factorial reporter mRNA, GLI element; actives raise or lower the signal. A digest of the protocol:
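Bidirectional curve fits relative to DMSO, using reporter mRNA levels from RT-PCR plus capillary electrophoresis. Cells were HepG2 transiently carrying cis-regulated reporter constructs, harvested 24 h after dosing.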

Assay [18] deals with Bile acid receptor (Homo sapiens) (UniProt Q96RI1). The experiment in a line: ATG_IR1_CIS: Attagene CIS-FACTORIAL HepG2 Assay for human Nuclear Receptor Subfamily 1 Group H Member 4 (NR1H4), IR1 submotif (AID 2282946). The conditions noted are these: IR1 reporter transcription, actives raise or lower the signal. A digest of the protocol:
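HepG2 cells transiently transfected with multiplexed cis-element reporter units read endogenous transcription factor activity. After 24 h compound exposure, reporter mRNA was quantified by RT-PCR, fluorescent labelling, HpaI digestion and capillary electrophoresis; bidirectional fitting versus DMSO baseline.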

Assay [19] in a line: ATG_E_Box_CIS: Attagene CIS-FACTORIAL HepG2 Assay for human Enhancer Box (E-box) (AID 2282936). As to conditions: HepG2 E-box cis-reporter transcription, actives raise or lower the signal. The procedure, abridged: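 Fluorescent reporter fragments separated by capillary electrophoresis gave the signal; mRNA came from HepG2 cells transfected with cis-element reporters and treated 24 h. Curves fitted bidirectionally relative to DMSO controls.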

Assay [20] is described as follows: ATG_AP_2_CIS: Attagene CIS-FACTORIAL HepG2 Assay for human Activator Protein 2 (AP-2) (AID 2282932). The conditions noted are these: HepG2 AP-2 cis-reporter, Attagene transcription factor profiling; actives raise or lower the signal. A digest of the protocol: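 Transiently transfected HepG2 cells are exposed to chemical for 24 h. Reporter transcripts are then measured as fluorescence following RT-PCR and capillary separation, and gain- or loss-of-signal is fitted relative to DMSO.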

The structures appear in SMILES notation. Active and inactive are the calls of the source. Rule for the calls: active = hit-call score of the fitted dose curve at least 0.9, where 1 is the maximum; inactive = score below 0.9.

Hepatocyte nuclear factor 3-beta (Homo sapiens), sequence (Q9Y261 whole entry, looked up): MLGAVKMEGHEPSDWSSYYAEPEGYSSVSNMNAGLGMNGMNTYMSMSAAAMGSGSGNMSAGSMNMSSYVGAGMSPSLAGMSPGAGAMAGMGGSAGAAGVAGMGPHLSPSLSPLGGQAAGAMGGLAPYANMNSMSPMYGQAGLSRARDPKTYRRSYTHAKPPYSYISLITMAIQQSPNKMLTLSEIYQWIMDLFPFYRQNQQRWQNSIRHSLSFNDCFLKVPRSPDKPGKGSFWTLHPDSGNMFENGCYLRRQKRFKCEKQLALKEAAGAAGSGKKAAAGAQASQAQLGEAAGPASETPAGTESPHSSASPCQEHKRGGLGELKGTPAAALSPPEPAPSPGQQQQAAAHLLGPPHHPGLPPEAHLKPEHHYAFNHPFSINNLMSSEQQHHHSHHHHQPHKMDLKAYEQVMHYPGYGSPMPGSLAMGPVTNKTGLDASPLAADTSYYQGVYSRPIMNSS
Aryl hydrocarbon receptor (Homo sapiens), sequence (P35869 whole entry, looked up): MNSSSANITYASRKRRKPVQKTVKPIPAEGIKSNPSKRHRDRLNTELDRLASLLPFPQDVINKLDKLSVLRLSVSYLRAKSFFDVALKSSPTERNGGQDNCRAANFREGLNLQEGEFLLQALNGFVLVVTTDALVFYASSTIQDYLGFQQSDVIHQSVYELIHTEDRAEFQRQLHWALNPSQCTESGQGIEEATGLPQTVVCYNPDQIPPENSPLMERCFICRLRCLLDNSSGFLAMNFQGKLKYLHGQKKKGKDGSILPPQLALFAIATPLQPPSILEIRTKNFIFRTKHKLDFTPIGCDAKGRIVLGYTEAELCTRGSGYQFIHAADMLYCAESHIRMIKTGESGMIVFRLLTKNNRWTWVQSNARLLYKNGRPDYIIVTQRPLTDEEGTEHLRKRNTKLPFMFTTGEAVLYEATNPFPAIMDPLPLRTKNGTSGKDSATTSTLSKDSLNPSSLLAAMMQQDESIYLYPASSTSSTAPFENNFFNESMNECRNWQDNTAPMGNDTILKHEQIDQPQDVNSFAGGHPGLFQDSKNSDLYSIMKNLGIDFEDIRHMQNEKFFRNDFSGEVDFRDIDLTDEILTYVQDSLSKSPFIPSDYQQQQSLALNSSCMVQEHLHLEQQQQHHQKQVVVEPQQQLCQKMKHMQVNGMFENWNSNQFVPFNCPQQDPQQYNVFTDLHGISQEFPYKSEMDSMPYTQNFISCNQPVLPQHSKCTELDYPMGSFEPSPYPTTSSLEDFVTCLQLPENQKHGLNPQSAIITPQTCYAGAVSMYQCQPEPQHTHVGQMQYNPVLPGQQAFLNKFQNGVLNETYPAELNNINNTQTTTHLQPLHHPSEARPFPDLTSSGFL
Transcription factor E2F1 (Homo sapiens), sequence (Q01094 whole entry, looked up): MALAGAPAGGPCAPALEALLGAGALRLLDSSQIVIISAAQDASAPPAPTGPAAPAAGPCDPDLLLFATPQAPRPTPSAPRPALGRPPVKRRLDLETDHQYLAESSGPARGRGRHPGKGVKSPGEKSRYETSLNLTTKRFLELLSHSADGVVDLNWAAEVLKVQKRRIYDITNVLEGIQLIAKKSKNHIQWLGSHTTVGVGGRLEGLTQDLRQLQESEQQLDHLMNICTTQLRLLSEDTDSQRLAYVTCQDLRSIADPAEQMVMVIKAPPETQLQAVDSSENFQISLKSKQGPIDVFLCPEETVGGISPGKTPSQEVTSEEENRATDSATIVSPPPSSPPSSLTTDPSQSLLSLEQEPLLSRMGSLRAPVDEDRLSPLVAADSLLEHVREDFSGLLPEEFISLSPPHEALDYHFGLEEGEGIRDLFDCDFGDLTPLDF
Bile acid receptor (Homo sapiens), sequence (Q96RI1 whole entry, looked up): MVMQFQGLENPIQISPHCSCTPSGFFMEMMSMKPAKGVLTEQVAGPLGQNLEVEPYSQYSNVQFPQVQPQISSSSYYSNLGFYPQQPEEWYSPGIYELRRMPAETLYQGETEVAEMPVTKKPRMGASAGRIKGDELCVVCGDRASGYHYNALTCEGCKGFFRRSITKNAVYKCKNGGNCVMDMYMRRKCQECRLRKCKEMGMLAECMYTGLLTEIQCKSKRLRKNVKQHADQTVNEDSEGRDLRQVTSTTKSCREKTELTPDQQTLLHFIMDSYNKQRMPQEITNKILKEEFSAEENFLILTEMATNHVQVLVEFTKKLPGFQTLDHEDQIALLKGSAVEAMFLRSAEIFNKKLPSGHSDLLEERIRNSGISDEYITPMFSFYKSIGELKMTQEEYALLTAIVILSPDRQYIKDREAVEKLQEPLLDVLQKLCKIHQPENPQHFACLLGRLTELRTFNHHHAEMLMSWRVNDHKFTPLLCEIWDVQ
Retinoic acid receptor alpha (Homo sapiens), sequence (P10276 whole entry, looked up): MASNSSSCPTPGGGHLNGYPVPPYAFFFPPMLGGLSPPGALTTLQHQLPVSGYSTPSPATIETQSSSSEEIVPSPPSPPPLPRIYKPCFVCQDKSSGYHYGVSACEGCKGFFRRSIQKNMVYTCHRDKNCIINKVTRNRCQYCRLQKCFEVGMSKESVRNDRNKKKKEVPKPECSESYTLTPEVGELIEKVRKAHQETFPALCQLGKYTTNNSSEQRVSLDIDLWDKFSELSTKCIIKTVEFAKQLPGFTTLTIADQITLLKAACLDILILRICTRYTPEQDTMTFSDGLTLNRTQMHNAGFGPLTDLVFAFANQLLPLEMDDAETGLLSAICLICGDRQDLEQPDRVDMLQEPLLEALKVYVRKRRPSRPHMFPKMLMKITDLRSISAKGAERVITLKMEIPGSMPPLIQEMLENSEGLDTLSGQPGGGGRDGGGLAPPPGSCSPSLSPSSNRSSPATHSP
CCAAT/enhancer-binding protein beta (Homo sapiens), sequence (P17676 whole entry, looked up): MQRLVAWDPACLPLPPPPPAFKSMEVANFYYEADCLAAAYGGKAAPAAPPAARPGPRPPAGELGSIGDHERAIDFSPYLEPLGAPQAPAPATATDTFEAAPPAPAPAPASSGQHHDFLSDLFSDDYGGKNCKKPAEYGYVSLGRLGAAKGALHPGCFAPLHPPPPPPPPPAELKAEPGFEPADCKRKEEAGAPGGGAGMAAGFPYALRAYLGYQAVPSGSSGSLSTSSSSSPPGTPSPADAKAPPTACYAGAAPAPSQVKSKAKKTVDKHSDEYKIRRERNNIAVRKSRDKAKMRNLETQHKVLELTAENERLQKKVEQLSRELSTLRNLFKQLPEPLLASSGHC

Consider `C[N+](C)(C)CCCCCC[N+](C)(C)C`, for which the outcome in [1], in assay [2], in [3], in assay [4], in assay [5] and in assay [6] was inactive. Besides, the compound was classed as inactive in [7], in [8], in assay [9], in assay [10], in [11] and in [12]. The compound was called inactive in assay [13], in assay [14], in assay [15], in assay [16], in assay [17] and in assay [18].

As usually defined, the AC50 is the concentration at which the activity in the assay is half-maximal. Consider `CSc1c(Cl)c(Cl)c(Cl)c(Cl)c1Cl`, for which the AC50 in [1] is 169 µM (active); in [3] it was 26.3 µM (active); in assay [4], 32 µM (active); in assay [19] it was 26 µM (active); in [18] it was 5.76 µM (active). Also, the outcome in [2], in assay [5], in assay [6], in assay [7], in [8] and in assay [9] was inactive. The result in assay [11], in [12], in assay [13], in assay [14], in assay [15] and in assay [16] was inactive.

Regarding `Cc1occc(=O)c1OC(=O)C(C)C`, the compound was classed as inactive in assay [1], in assay [2], in [3], in assay [4], in assay [5] and in assay [6]. The call in assay [7], in [8], in assay [9], in [19], in assay [10] and in [11] was inactive. In addition, the outcome in assay [12], in assay [13], in assay [14], in assay [15], in assay [16] and in assay [17] was inactive.

`CCCOC(=O)c1c(Cl)c(Cl)c(Cl)c(Cl)c1C(=O)OCCC`: the concentration at half-maximal activity (AC50) in assay [1] was 171 µM (active); in assay [3], 73.6 µM (active); in assay [4], 27 µM (active); in assay [6], 178 µM (active); in assay [9], 59.9 µM (active); in assay [17], 74.8 µM (active). Moreover, the outcome in assay [2], in [5], in assay [7], in assay [8], in [19] and in assay [10] was inactive. The result in [11], in assay [12], in [15] and in assay [16] was inactive.

For `COCCOCCOCCO`, the result in assay [1], in assay [2], in [3], in assay [4], in assay [5] and in assay [6] was inactive. Also, the call in assay [7], in [8], in [9], in assay [19], in [11] and in assay [12] was inactive. Besides, the compound was classed as inactive in [14], in assay [15], in [16] and in assay [17].

With `CCCCCCOC(=O)C(C)C`, the result in assay [1], in assay [2], in [3], in [4], in [6] and in assay [20] was inactive. The compound was classed as inactive in assay [7], in assay [8], in [9], in assay [19], in [10] and in assay [11]. The compound was classed as inactive in assay [12], in assay [13], in assay [15], in assay [16], in assay [17] and in [18].

Turning to `OC[C@H]1O[C@@H](Oc2ccc(O)cc2)[C@H](O)[C@@H](O)[C@@H]1O`, the call in assay [1], in [2], in assay [3], in [4], in [5] and in assay [6] was inactive. Further, the call in [7], in assay [8], in assay [9], in [19], in [10] and in assay [11] was inactive. Besides, the compound was called inactive in [12], in assay [13], in assay [14], in assay [15], in assay [16] and in [17].

Consider `CC(C)(CO)[C@@H](O)C(=O)NCCC(=O)O`, for which the compound was classed as inactive in assay [1], in assay [2], in [3], in assay [4], in assay [5] and in [6]. The outcome in assay [7], in assay [8], in [9], in [19], in assay [10] and in [11] was inactive. The result in assay [12], in [13], in assay [14] and in assay [16] was inactive.
